Many of the other results were omitted from the sample, so hits are more common in it than they were.
Methyltransferases – Primary Screen for Target Class Profiling of Small Molecule Inhibitors of Methyltransferases; purified enzyme, MTase-Glo SAH luminescence; hits give low values; calls only at 40 µM; 25,000 compounds, 3.9% hits; AID 1745853, 2022; call rule not given here
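Each enzyme was assayed with SAM and its substrate. SAH formation detected by MTase-Glo luminescence; single-point 40 uM screen[…].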
Calls only; – = inactive; + = active, no number; ! = repeats disagree.

SMILES	Methyltransferases
COc1cccc(CN2C(=O)c3ccc(-c4ccco4)n3CC2(C)C(=O)NC2CCCCCC2)c1 (configuration not stated)	–
COc1ccc(C(=O)Cn2nc3n(CC(C)C)c(=O)c4ccc(C(=O)NCC(C)C)cc4n3c2=O)cc1	–
COc1cc(Nc2c(C#N)cnc3cc(OCCCN4CCN(C)CC4)c(OC)cc23)c(Cl)cc1Cl	+
CC(C)OCCCn1c(=O)c2ccccc2n2c(=O)n(CC(=O)c3ccc(F)cc3)nc12	–
CC(O)c1cc2n(n1)CCCN(c1ncnc3ccsc13)C2 (configuration not stated)	–
CC(=O)c1ccc(O[C@@H]2O[C@H](CO)[C@@H](O)[C@H](O)[C@H]2O)cc1	–
CC1(C(=O)NC2CCCCCCC2)Cc2ccccc2C(=O)N1Cc1cccs1 (configuration not stated)	–
COc1ccc(Cl)cc1N1C(=O)CSc2c(c3ccccc3n2C)C1C(=O)NCc1ccc(F)cc1 (configuration not stated)	–
COc1cc2c(Oc3ccc(-c4cnc(Nc5ccc(F)cc5)n(C)c4=O)cc3F)ccnc2cc1OCCCN1CCOCC1	–
Cc1cn2cc(CC(=O)N3CCC4(CC3)CN(Cc3ccc(-n5nccn5)cc3Cl)C4)nc2s1	–
NC(=O)c1cc2c(nc1CCC1COc3ccccc3O1)CCC2 (configuration not stated)	–
COc1cccc(N2CCN(c3ccc4nnc(CCC(=O)NCCCOC(C)C)n4n3)CC2)c1	–
CCc1ccc(CN2C(=O)c3cc(-c4ccccc4)nn3CC2(C)C(=O)NCc2ccccc2OC)cc1 (configuration not stated)	–
CCOC(=O)N1CCC(NCCNC(=O)c2ccccc2C)CC1	–
CN1CCc2c(n(Cc3ccc(C(=O)NO)cc3)c3ccccc23)C1	+
COc1ccccc1CNC(=O)C1(C)Cn2c(cc3ccccc32)C(=O)N1C1CCN(Cc2ccccc2)CC1 (configuration not stated)	–
CCN1C(=O)c2cc3ccccc3n2CC1(C)C(=O)NCC(=O)NCc1cccc(C)c1 (configuration not stated)	–
COc1ccc(S(=O)(=O)N2CCC(OCCOCc3ccccc3)CC2)cc1	–
COc1ccccc1CNC(=O)Cn1ccc2cc(S(=O)(=O)N3CCC(C)CC3)ccc21	–
COc1cccc(S(=O)(=O)N2CCC(c3noc(-c4ccccn4)n3)C2)c1 (configuration not stated)	–
CCCC1c2cccn2CCN1C(=O)Nc1cc(Cl)ccc1OC (configuration not stated)	–
CC(=O)O[C@H]1[C@@H](O)[C@H](O[C@H]2[C@@H]3C=CO[C@@H](O[C@H]4O[C@@H](CO)[C@H](O)[C@@H](O)[C@@H]4O)[C@@H]3[C@@]3(CO)O[C@@H]23)O[C@@H](C)[C@@H]1OC(=O)/C=C/c1ccccc1	–
CCN1CCC[C@@H]1CNC(=O)c1ccc2c(c1)NC(=O)/C(=C/c1ccccc1F)S2	+
COc1cccc(Cn2nc3n(C)c(=O)c4ccc(C(=O)NC5CCCC5)cc4n3c2=O)c1	–
CC1CCN(S(=O)(=O)c2ccc3c(ccn3CC(=O)NC3CCCCC3)c2)CC1	–
SMILES	Methyltransferases
COCCCN1C(=O)c2ccccc2CC1(C)C(=O)NC1CCCCCCC1 (configuration not stated)	–
COCCCNC(=O)C1(C)Cn2nc(-c3ccccc3)cc2C(=O)N1c1ccc(Cl)cc1C (configuration not stated)	–
CC#C[C@@H](CC(=O)O)c1ccc(OCc2cccc(-c3ccc(C(F)(F)F)cc3)c2)cc1	+
CCC(C)NC(=O)Cn1nc2n(C(C)C)c(=O)c3ccc(C(=O)NC4CCCC4)cc3n2c1=O (configuration not stated)	–
C=C1CC2C(C)(CCC(=O)O)C(C(C)(C)O)CCC2(C)C2C(=O)OC(C)(C(=O)OC)C(=O)C12C (configuration not stated)	–
Cc1ncc(-c2nc3cc(S(=O)(=O)NC(C)C)ccc3n2C(C)C)cn1	–
O=C(O)CCc1cccc(O[C@@H]2O[C@H](CO)[C@@H](O)[C@H](O)[C@H]2O)c1O	+
c1ccc(-c2oc3ncnc(NC[C@@H]4CCCO4)c3c2-c2ccccc2)cc1	+
COc1ccc(CCN2C(=O)c3cc4oc(C)cc4n3CC2(C)C(=O)NC2CCCCC2)cc1OC (configuration not stated)	+
CN1C(=O)c2cc(C(=O)NCC3CCCO3)nn2CC1(C)C(=O)NC1CCCCCC1 (configuration not stated)	–
CC1CCCC(C)N1CCCN1C(=O)c2cc3occc3n2CC1(C)C(=O)NC1CCCCCCC1 (configuration not stated)	–
Cc1cc(Nc2nc(N[C@@H](C)c3ccc(F)cc3)c(C#N)cc2F)n[nH]1	+!
Nc1nc2ccc(Cl)cc2c2nc(-c3ccco3)nn12	–
CC1(C(=O)NC2CCCCCCC2)Cn2c(cc3sccc32)C(=O)N1CCc1ccc(Cl)cc1 (configuration not stated)	–
CC(=O)N1CC2(CCCN2Cc2cccc(C(N)=O)c2)Cc2ccccc21 (configuration not stated)	–
C/C=C(\C)C(=O)O[C@H]1C=CC(=O)O[C@H]1/C=C/[C@@H](O)[C@H](C)O	–
CC1=CC(=O)C2(OC3OC(C)C(O)C(OC(=O)/C=C/c4ccccc4)C3O)C=COC(OC3OC(CO)C(O)C(O)C3O)C12 (configuration not stated)	+
Cc1ccc2c(cnn2C(=O)CCCC(=O)N2CCN(c3cccc(Cl)c3)CC2)c1	–
COc1ccc(CNc2nc3c(S(=O)(=O)c4ccc(F)cc4)nnn3c3ccccc23)cc1	–
CCN(CC)CCNC(=O)CCCc1nnc2n3nc(-c4ccccc4)nc3c3ccccc3n12	+
C=CCn1c(=O)c2ccc(C(=O)NCC(C)C)cc2n2c(=O)n(CC(=O)NC(C)CC)nc12 (configuration not stated)	–
CCC(C)NC(=O)c1ccc2c(=O)n(C)c3nn(Cc4ccc(Cl)cc4)c(=O)n3c2c1 (configuration not stated)	–
COc1cccc(CN2CCCC3(CCN(C(=O)c4cnc(C)cn4)C3)C2)c1 (configuration not stated)	–
Cc1cc(=O)oc2c(C=O)c(O)ccc12	+
COc1ccc(OC)c2c1cc1n2CC(C)(C(=O)NC2CCCC2)N(Cc2ccccc2)C1=O (configuration not stated)	–
CN(C)Cc1nnc(C2CC(NC(=O)Cc3c(F)cccc3Cl)C2)n1C (configuration not stated)	–
CCCCNc1ccc(-c2ccc(CN3CCOCC3)cn2)c(NC2CCC(O)CC2)c1 (configuration not stated)	–
CCN1CCN(c2nc3c(-c4cccc(C)c4)nnn3c3ccc(Cl)cc23)CC1	–
COC(C)(C)CCn1nc(Nc2c(C)cccc2C)c2cnc(Nc3ccc(OCCN4CCCC4)c(F)c3)nc21	+

High-throughput results from PubChem.
